# Data: PubChem BioAssay (EPA / NIEHS)
# Calls of active or inactive are those of the source. The calls were made as follows: active = hit-call score of the fitted dose curve at least 0.9, where 1 is the maximum; inactive = score below 0.9.
# Experiment: CCTE_Shafer_MEA_acute_burst_duration_mean: CCTE's Neural Acute Assay for Mean Burst Duration, Shafer Lab (AID 2284014)
# Protocol: CCTE_Shafer_MEA_acute assay is conducted using Axion Biosystems 48 well microelectrode array (MEA) plates and Maestro recording system. Each well of the MEA plate contains a grid of 16 microelectrodes embedded in the culture surface. Electrically active cells, such as neurons, can be cultured over the electrodes, and electrical activity in these cells can be recorded extracellularly. The spontaneous firing of neurons is captured from each electrode on a microsecond timescale providing both temporally and spatially precise data. […] The CCTE_Shafer_MEA_acute assay uses primary cultures of rat cortical neurons. As these cultures mature over time, neural networks develop functional activity and form cohesive networks in which electrical activity can be highly coordinated. Baseline 40-minute recordings are made on days post-plating 13 or 15, followed by a secondary 40-minute recording after chemical exposure.CCTE_Shafer_MEA_acute_burst_duration_mean is a component of the CCTE_Shafer_MEA_acute assay. It measures the average time from the first spike (action potential firing) to the last spike in a single-electrode burst (temporally-clustered group of spikes) during a recording in a microelectrode array (MEA) using Axion Biosystems Maestro 768 channel amplifier with the AxIS adaptive spike detector. The recordings before and after chemical treatment are used to calculate a percent change in the mean burst duration in each well.Data from the assay component CCTE_Shafer_MEA_acute_burst_duration_mean was analyzed into 1 assay endpoint. This assay endpoint, CCTE_Shafer_MEA_acute_burst_duration_mean, was analyzed in the negative analysis fitting direction relative to DMSO as the negative control and baseline of activity. Using a type of functional reporter, gain or loss-of-signal activity can be used to understand electrical activity.
# Spontaneous activity in the cortical cultures was recorded using an Axion Biosystems Maestro 768 channel amplifier and Axion Integrated Studios (AxIS) v1.8 (or later) software. The amplifier recorded from all channels simultaneously (gain = 1200 x; sampling rate = 12.5 kHz/channel): raw signals were filtered with a Butterworth band-pass filter (300-5000 Hz), which filters out slower local field potentials leaving only fast potentials, i.e., "spikes", arising from extracellular currents associated with action potentials (Pine 2006; Wheeler and Nam 2011). On-line spike detection of filtered signals was conducted with the AxIS adaptive spike detector, using a threshold of 8x the root mean squared (rms) noise on each channel. Any electrodes with rms noise levels greater than 5 uV were grounded (e.g., no data were recorded). Once grounded, an electrode was grounded for the duration of the experiment. All recordings were conducted at 37 C. Wells were deemed usable if on the day of the exposure >/= 10 electrodes were active (defined as >/= 5 spikes/min). On DIV 13 or 15, a minimum of three wells from one cortical culture preparation were treated with each compound (0.03-40 uM). Prior to recording baseline activity, each mwMEA plate was placed in the Maestro at 37 C and allowed to sit for 20 min while firing rates stabilized. Baseline activity (40 min) was recorded before the addition of each compound. An additional 40 min of spontaneous activity was recorded in the presence of each compound. Changes in network parameters relative to baseline were assessed following compound treatment.
Compound,outcome,AC50
COc1ccc(S(=O)(=O)N2C(=O)[C@@](c3ccccc3OC)(N3C[C@H](O)C[C@H]3C(=O)N(C)C)c3cc(Cl)ccc32)c(OC)c1,inactive,
CCCCCCCCCCO,inactive,
CC(=O)C(C)=CC1C(C)=CCCC1(C)C (configuration not stated),inactive,
CC(=O)Oc1ccccc1C(=O)O,inactive,
C=CCOC(=O)c1ccccc1C(=O)OCC=C,inactive,
Clc1cc(Cl)c(Cl)cc1Cl,inactive,
CCCc1cc(=O)[nH]c(=S)[nH]1,inactive,
CCCCCCCCCCCCCCCCCC(=O)O,inactive,
COc1ccc2c(c1)c(CC(=O)O)c(C)n2C(=O)c1ccc(Cl)cc1,inactive,
C=CCc1ccc(O)c(OC)c1,inactive,
Cc1ccc(C)c(O)c1C,inactive,
Nc1ccc2c(c1)C(=O)c1ccccc1C2=O,inactive,
c1cc(-c2ccncc2)ccn1,inactive,
FC(F)(F)C(F)(F)C(F)(F)C(F)(F)C(F)(F)C(F)(F)CCI,inactive,
Nc1nc(N)c2nc(CNc3ccc(C(=O)N[C@@H](CCC(=O)O)C(=O)O)cc3)cnc2n1,inactive,
Cc1ccc(C(C)C)c(O)c1,inactive,
C[Si]1(C)O[Si](C)(C)O[Si](C)(C)O[Si](C)(C)O1,inactive,
CN1CCCC1=O,inactive,
Cc1ccc2ncccc2c1,inactive,
NS(=O)(=O)c1cc2c(cc1Cl)NCNS2(=O)=O,inactive,
CCOC(=O)C(C)(C)Oc1ccc(Cl)cc1,inactive,
CN[C@H]1CC[C@@H](c2ccc(Cl)c(Cl)c2)c2ccc(S(N)(=O)=O)cc21,inactive,
O=C(O)CCCCC(=O)O,inactive,
NCC1(Cc2noc(=O)[nH]2)CCCCC1,inactive,
CNCc1cc(F)ccc1Oc1ccc(Cl)c(Cl)c1,,33.5 µM (active)
CC(C)(C)c1cc(O)c(C(C)(C)C)cc1O,,29.4 µM (active)
Nc1ccccc1N,inactive,
